According to PubChem BioAssay:
The source made the active and inactive calls.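 How the source made its calls, unless noted: active means NADPH fluorescence slope more negative than the mean of all samples by about 3 SD, 99.7% confidence; inactive means the rest.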

Columns and labels:
[1] = inhibitors of TNFa-induced NFkB p65 translocation, primary screen, imaging, HUVEC, MLSMR starter and 10KST1 sets (AID 438;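 active means inhibition above 20% together with a positive visual image hit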;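 further: compound added about 3h40 before a 20 min TNFalpha stimulation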;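 on inhibition: signal is the nuclear over cytoplasmic p65 intensity ratio per well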); details: HUVEC TNFa-induced p65 nuclear translocation; cell count: measured here: nuclei count (cytotoxicity indicator), at 2.08 µM; inhibition: at 2 µM, stronger effect = higher value, 0% TNFa-plus-vehicle, 100% no-TNFa wells
[2] = inhibitors of E-selectin induction by TNFa, primary screen, imaging, HUVEC, immunofluorescence, MLSMR starter and 10KST1 sets (AID 487;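 active means visually confirmed hit in the image check and inhibition above 20%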;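 on inhibition: signal is fraction of cell area covered by stained E-selectin grains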;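 on nuclei count: 100% = median nuclei count of all wells on the same plate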); details: HUVEC TNFalpha-induced E-selectin immunofluorescence imaging, at 2 µM; inhibition: stronger effect = higher value; nuclei count: measured here: cell number, toxicity
[3] = DUSP6 inhibitors restoring Erk phosphorylation by chemical complementation, primary imaging in DUSP6-transfected HeLa (AID 609;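 active means compounds giving at least 50% inhibition in the cell-based MKP-3 phosphatase rescue imaging test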;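 on inhibition: phospho-Erk level distribution per well compared with pooled transfected vehicle control wells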); details: HeLa MKP-3 transfected, phospho-Erk imaging KS statistic, at 10 µM, cells stimulated with TPA for 15 min
[4] = target: Dual specificity protein phosphatase 6 (Homo sapiens) (UniProt Q16828); test: as above; details: HeLa MKP-3 transfected, phospho-Erk imaging KS statistic; at 10 µM; stronger effect = higher value; cells stimulated with TPA for 15 min
[5] = target: Voltage-gated potassium channel subunit beta-2 (Rattus norvegicus) (UniProt P62483); test: KvBeta enzyme negative modulators, primary screen, biochemical, NADPH fluorescence (AID 622;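 active means fluorescence slope higher than the sample average by over 3 SD, cut at about -0.22 in these data, passing the limit was not always enough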;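 further: slope of raw intensity against log time taken from 70 to 1610 s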); details: recombinant KvBeta, 4-cyanobenzaldehyde reduction, at 10 µM, stronger effect = higher value
[6] = target: Voltage-gated potassium channel subunit beta-2 (Rattus norvegicus) (UniProt P62483); test: KvBeta positive modulators, primary screen, biochemical, NADPH fluorescence (AID 623); details: Recombinant KvBeta, NADPH fluorescence decrease slope, 10 min; at 10 µM; stronger effect = lower value;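 further: fluorescence intensity change per second fitted from 20 to 320 s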
[7] = target: Alpha-2C adrenergic receptor (Homo sapiens) (UniProt P18825); test: modulators of alpha2C/GIRK thallium flux, primary screen, cell-based, HEK293 alpha2C/GIRK1/2 (AID 624;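 active means fluorescence slope after compound addition differing from the mean of all screened samples at 99.7% confidence, in either direction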;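 further: slope of fluorescence ratio to pre-addition baseline per second over 15 to 24 s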); details: thallium flux BTC fluorescence, at 10 µM, actives lie on both sides
[8] = inhibitors of Chlamydomonas gravitaxis, primary screen, whole organism, Chlamydomonas reinhardtii, WT vs cilia-less mutant, absorbance, 96-well (AID 463189;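 active means inhibition at or above 50% relative to wild type and mutant plate controls; inactive means inhibition below 50%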;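 further: 0% = wild type cc124 cells in DMSO and 100% = ciliumless bld1 mutant cells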); details: OD600 absorbance, 2 days, at 10 µM, stronger effect = higher value
[9] = measured here: cell density z-score
[10] = measured here: nuclear c-Myc green intensity z-score
[11] = measured here: nuclear pErk red intensity z-score, stronger effect = higher value

Voltage-gated potassium channel subunit beta-2 (Rattus norvegicus), sequence (P62483 whole entry, looked up): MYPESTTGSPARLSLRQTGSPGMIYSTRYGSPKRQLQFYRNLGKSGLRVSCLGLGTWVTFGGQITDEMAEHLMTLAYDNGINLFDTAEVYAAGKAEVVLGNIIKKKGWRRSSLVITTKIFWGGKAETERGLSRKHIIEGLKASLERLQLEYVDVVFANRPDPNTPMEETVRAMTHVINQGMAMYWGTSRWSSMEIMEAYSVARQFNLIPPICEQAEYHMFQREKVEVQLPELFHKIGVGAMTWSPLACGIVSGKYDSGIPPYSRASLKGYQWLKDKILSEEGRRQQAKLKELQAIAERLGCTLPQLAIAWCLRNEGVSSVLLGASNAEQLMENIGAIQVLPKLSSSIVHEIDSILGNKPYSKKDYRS
Dual specificity protein phosphatase 6 (Homo sapiens), sequence (Q16828 whole entry, looked up): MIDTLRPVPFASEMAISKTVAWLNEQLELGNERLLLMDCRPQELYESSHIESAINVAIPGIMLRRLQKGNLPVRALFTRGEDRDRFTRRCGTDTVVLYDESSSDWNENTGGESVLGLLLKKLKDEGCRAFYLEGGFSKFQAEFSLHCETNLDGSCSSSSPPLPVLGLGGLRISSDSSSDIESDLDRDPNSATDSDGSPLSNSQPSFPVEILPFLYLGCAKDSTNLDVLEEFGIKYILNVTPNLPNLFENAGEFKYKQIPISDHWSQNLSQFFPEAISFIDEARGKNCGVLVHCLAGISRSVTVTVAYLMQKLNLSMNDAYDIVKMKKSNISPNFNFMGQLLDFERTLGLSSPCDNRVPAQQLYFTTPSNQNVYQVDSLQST
Alpha-2C adrenergic receptor (Homo sapiens), sequence (P18825 whole entry, looked up): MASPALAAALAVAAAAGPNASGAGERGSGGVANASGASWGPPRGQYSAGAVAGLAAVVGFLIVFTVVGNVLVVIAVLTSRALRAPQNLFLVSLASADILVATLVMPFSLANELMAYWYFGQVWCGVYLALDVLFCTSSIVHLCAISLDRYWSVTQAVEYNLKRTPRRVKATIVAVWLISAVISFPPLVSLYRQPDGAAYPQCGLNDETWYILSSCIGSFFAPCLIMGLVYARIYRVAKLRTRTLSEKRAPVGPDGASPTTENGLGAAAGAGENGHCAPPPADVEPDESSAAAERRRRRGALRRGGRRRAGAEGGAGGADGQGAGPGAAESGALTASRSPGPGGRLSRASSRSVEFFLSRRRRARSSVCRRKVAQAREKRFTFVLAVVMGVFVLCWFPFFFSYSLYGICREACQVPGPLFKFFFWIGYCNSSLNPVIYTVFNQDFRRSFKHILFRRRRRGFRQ

Row | Compound | cell count [1] | inhibition [1] | inhibition [2] | nuclei count [2] [%] | z-score [3, 9] | z-score [3, 10] | z-score [3, 11] | inhibition [4] | fluorescence slope [5] | NADPH fluorescence slope [6] | slope [7] | inhibition [8]
1 | COc1ccc(C(=O)Cn2c(Br)nc3c2c(=O)n(C)c(=O)n3C)cc1OC | 296 | -12.5% (inactive) | 28.7% (inactive) | 116 | -1.61 | 0.384 | -0.0762 | -1.75% (inactive) | -0.471 (inactive) | -1.3e-05 (inactive) | 0.00557 (inactive) | -16.3% (inactive)
2 | CC1CCCCN1C(=O)C12CCC(C)(/C(=N/O)C1)C2(C)C (centres undefined) | 333 | -6.9% (inactive) | -75.4% (inactive) | 141 | -1.18 | 2.22 | 1.3 | 5.26% (inactive) | -0.407 (inactive) | -0.000148 (inactive) | 0.00568 (inactive) | -7.07% (inactive)
3 | CCc1cc(=O)oc2c(CN3CCCC3)c(O)c(Cl)cc12 | 285 | -8.8% (inactive) | -56.3% (inactive) | 98.8 | 1.82 | -0.243 | -0.206 | 21% (inactive) | -0.247 (inactive) | -3.3e-05 (inactive) | 0.0046 (inactive) | -9.29% (inactive)
4 | Oc1ccccc1-c1nc(NCc2ccco2)c2ccccc2n1 | 332 | 1.4% (inactive) | -50.6% (inactive) | 151 | -1.1 | 2.11 | -0.675 | -7.01% (inactive) | -0.396 (inactive) | -0.000126 (inactive) | 0.00698 (inactive) | -8.43% (inactive)
5 | c1ccc2c(NCC3CCCO3)nc(-c3ccncc3)nc2c1 (centres undefined) | 296 | 1.9% (inactive) | -260% (inactive) | 134 | 0.349 | -0.718 | -1.13 | 1.48% (inactive) | -0.516 (inactive) | -3.7e-05 (inactive) | 0.00585 (inactive) | 141% (active)
6 | Cc1cccc(N(Cc2cc3ccccc3[nH]c2=O)C(=O)c2ccco2)c1C | 391 | -8.8% (inactive) | -117% (inactive) | 150 | 0.27 | -0.684 | -0.0595 | 12.3% (inactive) | -0.439 (inactive) | -0.000168 (inactive) | 0.00782 (inactive) | 22.4% (inactive)
7 | CC12CCC(C(=O)NCCCN3CCOCC3)(OC1=O)C2(C)C (centres undefined) | 297 | 5.1% (inactive) | 12.1% (inactive) | 126 | 0.486 | 0.456 | 1.46 | 8.76% (inactive) | -0.425 (inactive) | -0.000122 (inactive) | 0.0052 (inactive) | -10.2% (inactive)
